Here are results for 39 compounds from PubChem BioAssay AID651692 (Broad Institute, 2012).

Molecules are shown by their SMILES. Results with a measured potency or affinity are listed apart. Values without a mark were called inactive.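 Rule for the calls: active = fitted half-maximal concentration for loss of cell signal no higher than twice the top valid tested concentration; inconclusive = flat curve at 30 to 70% inhibition, or poor fit; inactive = flat within 30%, signal rise, or potency above limit.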

A short description of the test: MDA-MB-231 cell growth inhibition, dose response, cytotoxicity control for RAD54 inhibitor project, CellTiter-Glo luminescence, cherry-pick (AID 651692).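 Note: 0% = median of sample compound wells and -100% = staurosporine control wells; more negative values mean stronger loss of viable cell signal.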 The note with it: MDA-MB-231 viability, 24 h; series mostly up to 26 µM; activity change, negative = growth inhibition: at the top concentration. Background: ATP-based viability assays read luminescence as a measure of living cells.
As for `CCN1CCN(c2ccc(Nc3ccnc4ccccc34)cc2)CC1`, the “activity change, negative = growth inhibition” value was -8.61%.
The result for `CCN(CC)CCOc1c(Br)ccc2c1sc1nc3n(c(=O)c12)CCC3` reads 6.81%.
In the case of `CC(=O)Nc1ccc2cc3ccc(NC(C)=O)cc3nc2c1` it was -1.22%.
With `c1ccc(-c2nc(NCCCn3ccnc3)c3oc4ccccc4c3n2)cc1`, the “activity change, negative = growth inhibition” value was -13.3%.
In the case of `c1ccc2c(c1)[nH]c1c(N3CCN(C4CCCCC4)CC3)ncnc12` it was 4.07%.
The result for `O=C(NCCCN1CCOCC1)c1cnn2c(-c3ccccc3)cc(-c3ccccc3)nc12` reads -10.7%; that for `Cc1ccc2nc3c(c(N)c2c1)CCN3c1ccccc1`, 0.308%.
In the case of `COc1ccc(OC)c2c(C)cc(NCCN3CCOCC3)nc12` it was -1.22%; in that of `CN1CCCN(c2cc(-c3ccc4ccccc4c3)nc3ccnn23)CC1`, -8.54%.
For the compound `Cc1ccnc(SCC(=O)Nc2sc3c(c2C#N)CCC(C(C)(C)C)C3)n1` (centres undefined), the “activity change, negative = growth inhibition” value is 2.74%.
`COc1ccccc1NC(=O)Cn1nnc2sc3c(c2c1=O)CC(C)(C)OC3`: the “activity change, negative = growth inhibition” value was 3.04%.
The result for `OCCNc1nc(Nc2ccc(O)cc2)nc2ccccc12` reads 13.3%.
The result for `CC(C)CSc1ncc(-c2cccc(C(F)(F)F)c2)cn1` reads 9.42%; that for `COc1cc2[nH]c3c(=O)n(CCN(C(C)C)C(C)C)cnc3c2cc1OC`, 14%.
Take `COc1ccc(-c2cc(NC=O)c3ncc(-c4cccc(C(=O)NCCN(C)C)c4)n3c2)cn1`: the “activity change, negative = growth inhibition” value is -14%.
In the case of `CC(C)NC1CCC(Nc2ccnc3cc(Cl)ccc23)CC1` (centres undefined) it was 2.57%; in that of `Nc1cc2ccncc2c2ccccc12`, 0.699%.
As for `CCn1c(=N)c(C(=O)NCCCOC)cc2c(=O)n3cccc(C)c3nc21`, the “activity change, negative = growth inhibition” value was 5.29%.
In the case of `CCNCCNC(=O)c1c(O)c2cccc3c2n(c1=O)CCC3` it was 1.14%; in that of `COc1cc(NCCCNC(C)C)c2nccc(C)c2c1`, -9.96%.
As for `O=C1C(c2ccc(F)cc2)N(C2CCCCC2)C(=O)CN1C1CCCC1` (centres undefined), the “activity change, negative = growth inhibition” value was 0.336%.
In the case of `CN(C)CCCN(C(=O)c1ccc([N+](=O)[O-])o1)c1nc2cc3c(cc2s1)OCO3` it was 10.8%.
In the case of `CCN(CC)CCCNC(=O)c1ccc2c3n(nc2c1)-c1ccc(Cl)cc1CO3` it was 9.21%.
For `CCOC(=O)c1cnc2c(C)cccc2c1NCCCN1CCOCC1`, the “activity change, negative = growth inhibition” value was 0.77%.
The result for `COc1ccc(Nc2cc(C)nc3ccc(OC)cc23)cc1` reads -3.78%.
The result for `NCc1csc(Nc2nncc3ccccc23)n1` reads 9.15%; that for `CCN1CCN(c2cc(C)c3cc(NC(=S)NCCN(C)C)ccc3n2)CC1`, 1.08%; that for `Cc1ccc2nc3c(c(N)c2c1)CCN3C`, 4.96%.
The result for `CN(C)CCNC(=O)c1c(NC(=O)c2ccccc2)sc2c1CCCC2` reads 0.703%.
Regarding `Cc1cc(NCCCN(C)C)n2c(nc3ccccc32)c1C#N`, the “activity change, negative = growth inhibition” value is 6.97%.
The result for `COc1cccc2sc3cc(NCC[C@@H]4CCCN4C)ccc3c(=O)c12` reads 2.12%; that for `CCN1CCc2c(sc(NC(=O)c3ccc(S(=O)(=O)N4CCOCC4)cc3)c2C(=O)OC)C1`, 6.6%; that for `CCOc1ccc2nc(C)cc(Nc3ccc4c(c3)OCCO4)c2c1`, -23.8%.
The result for `O=S(=O)(c1ccc(-c2nnc(SCc3ccccc3)o2)cc1)N1CCCC1` reads 0.546%; that for `CC1CCc2sc3nc(N4CCN(CCO)CC4)n4ncnc4c3c2C1` (centres undefined), -3.77%; that for `COC(=O)c1c(NC(=O)c2ccc(S(=O)(=O)N3CCOCC3)cc2)sc2c1CCN(C(C)C)C2`, 10.1%.
In the case of `CCCCN(CC)CCNC(=S)Nc1ccc2nc(N3CCN(C)CC3)cc(C)c2c1` it was -2.61%; in that of `Clc1ccc2[nH]c3c(NCCCN4CCOCC4)ncnc3c2c1`, -0.34%.
Regarding `COc1ccccc1CNC(=O)c1cccs1`, the “activity change, negative = growth inhibition” value is -3.64%.
